Several values for one entry are separate records, joined by “and”; a condition that tells them apart may be missing. Equal values may be shown once. Results filed as inconclusive are left out. Where a call stands in place of a potency, no number is given. A number with no mark means an inactive call. Activity calls are given as the source filed them. Calls come from the whole dose curve; as a rule, active = well fitted cell-killing curve with a large enough effect in the repeat runs; inconclusive = weak or mixed curves, or effect the other way; inactive = flat fitted curve, though single readings scatter.

We go through 40 compounds from PubChem BioAssay (Tox21).
Potency is the fitted concentration of half-maximal effect.

A short description of this experiment: qHTS RealTime-Glo MT Cell Viability Assay in HepG2 cells - 0 hour (AID 1224889). Note: nearly all actives have a fitted effect of over 50% in size. The note with it: RealTime-Glo luminescence; series mostly up to 76.8 µM; activity change, negative = cytotoxicity: at the top concentration. The source says:
U.S. Tox21 Program National Center for Advancing Translational Sciences [NCATS] NIH Chemical Genomics Center [NCGC] U.S. Environmental Protection Agency [EPA] National Institutes of Environmental Health Sciences [NIEHS] National Toxicology Program [NTP] U.S. Food and Drug Administration [FDA] Tox21 Assay Overview: Measure of cell viability is critical in the cell-base assay. Analysis of cell viability is necessary for the characterization of cell responses to cytotoxic drugs and environmental stress. A RealTime-Glo MT Cell Viability Assay to monitor cell viability in real time of continues cell culture during 40 hours of compound treatment was used to screen Tox21 10K library compounds in HepG2 cells. The RealTime-Glo MT Cell Viability Assay is a nonlytic, homogeneous, bioluminescent method to measure cell viability in real time using a simple, plate-based method. The assay involves adding NanoLuc luciferase and a cell-permeant prosubstrate to cells in culture. Viable cells reduce the proprietary prosubstrate to generate a substrate for NanoLuc luciferase. This substrate diffuses from cells into the surrounding culture medium, where it is rapidly used by the NanoLuc Enzyme to produce a luminescent signal. The signal correlates with the number of viable cells, making the assay well suited for cytotoxicity studies.
Tox21 Assay Protocol Summary: The mixture of HepG2 cell suspension and reagents were dispensed at 600cells/6 ul/well in 1536-well tissue culture treated black solid bottom plates using a Multidrop dispenser. After the assay plates were incubated at a 37 C/5% CO2 incubator for 5 hours, 23 nL of compounds dissolved in DMSO, positive and negative controls was transferred to the assay plate by a pintool work station. The plates were incubated at 37 C for 40 hours. The luminescence intensity were measured at 0h, 8h, 16h, 24h, 32h and 40h time points using ViewLux plate reader during compound treatment.
For orientation: qHTS replaces the single test concentration by a dilution series.
Regarding `CCCCCCCC(=O)OCC(COC(=O)CCCCCCC)OC(=O)CCCCCCC`, the Potency result is “inactive”. With `CCCCNC(=O)NS(=O)(=O)c1ccc(C)cc1`, the Potency entry was “inactive”. For the compound `CC/C(=C(\c1ccccc1)c1ccc(OCCN(C)C)cc1)c1ccccc1`, the Potency result was “inactive”.

As to `CC(=O)CCC(=O)O`, the Potency entry was “inactive”. Still for that read-out and setting: the same measure for `Cn1c(=O)c2c(ncn2C)n(C)c1=O`: “inactive”; for `CCCCC(CC)C(=O)O` (stereo not given): “inactive”; for `NC(=O)c1cccnc1`: “inactive”. The same measure, in the same setting: for `CCCCC1(COC(=O)CCC(=O)O)C(=O)N(c2ccccc2)N(c2ccccc2)C1=O` the value was “inactive”; for `Oc1ccccc1`, “inactive”. For the compound `Cc1ncc([N+](=O)[O-])n1CCO`, the Potency result was “inactive”. As to `Nc1c2c(nc3ccccc13)CCCC2`, the Potency entry was “inactive”. In the case of `CCN(Cc1c(F)cccc1Cl)c1c([N+](=O)[O-])cc(C(F)(F)F)cc1[N+](=O)[O-]`, the “activity change, negative = cytotoxicity” value was -9.67%. With `CCc1nc(N)nc(N)c1-c1ccc(Cl)cc1`, the Potency result was “inactive”. Take `Nc1ccc([N+](=O)[O-])cc1O`: the “activity change, negative = cytotoxicity” value is -9.51%.

For `OC[C@H]1O[C@H](O[C@]2(CCl)O[C@H](CCl)[C@@H](O)[C@@H]2O)[C@H](O)[C@@H](O)[C@H]1Cl`, the Potency entry is “inactive”. The same measure, in the same setting: the same measure for `C=C(C)C(=O)OCC(C)O` (stereo not given): “inactive”. Still for that read-out and setting: for `CC(C)c1c(C(=O)Nc2ccccc2)c(-c2ccccc2)c(-c2ccc(F)cc2)n1CC[C@@H](O)C[C@@H](O)CC(=O)O` the value was “inactive”. As for `O=CC(=O)c1ccccc1`, the “activity change, negative = cytotoxicity” value is -5.03%. As for `CCCCOC(=O)c1ccc(O)cc1`, the Potency result was “inactive”.

For the compound `CC(=O)Nc1c(I)c(NC(C)=O)c(I)c(C(=O)O)c1I`, the Potency entry was “inactive”. In the case of `COc1cccc(O)c1O`, the “activity change, negative = cytotoxicity” value was 2.26%.

Regarding `O=C1O[C@H]([C@@H](O)CO)C(O)=C1O`, the Potency entry is “inactive”.

As for `CCCc1cc(=O)[nH]c(=S)[nH]1`, the Potency result was “inactive”. Still for that read-out and setting: the same measure for `O=C(O)CC(O)C(=O)O` (stereo not given): “inactive”; for `CN(C)CCOC(c1ccccc1)c1ccccc1`: “inactive”. For `O=C1OC2(c3ccccc31)c1cc(Br)c(O)c(Br)c1Oc1c2cc(Br)c(O)c1Br`, the Potency is 9.92 µM (active) and 20 µM (active).

For `Cc1ccc(S(=O)(=O)O)cc1`, the Potency entry was “inactive”. Consider `CN[C@H]1CC[C@@H](c2ccc(Cl)c(Cl)c2)c2ccccc21`, for which the “activity change, negative = cytotoxicity” value was 21.4% [at 35.3 µM]. Regarding `CN1[C@@H]2CC(OC(=O)[C@H](CO)c3ccccc3)C[C@H]1[C@@H]1O[C@@H]12` (stereo not given in full), the Potency result is “inactive”. On to `CN1CCc2cccc3c2[C@H]1Cc1ccc(O)c(O)c1-3`, for which the Potency entry was “inactive”. `COc1ccc(C(Cl)=C(c2ccc(OC)cc2)c2ccc(OC)cc2)cc1`: the Potency result is “inactive”. In the case of `CC(=O)C(=O)O`, the Potency entry is “inactive”. The same measure, in the same setting: the same measure for `CCOC(N)=O`: “inactive”. In the case of `NC(CO)(CO)CO`, the Potency entry is “inactive”. For the compound `CN(N=O)C(=O)N[C@@H]1[C@@H](O)[C@H](O)[C@@H](CO)O[C@@H]1O`, the Potency result was “inactive”. In the case of `CN(C)C(=O)Nc1ccc(Cl)c(Cl)c1`, the Potency entry was “inactive”. In the case of `NC1CCCCC1`, the Potency result is “inactive”.

As to `O=c1[nH]cnc2c1ncn2[C@H]1CC[C@@H](CO)O1`, the Potency entry is “inactive”. On to `CCCCCCc1ccc(O)cc1O`, for which the Potency entry is “inactive”.

In the case of `CC(=O)CC(c1ccccc1)c1c(O)c2ccccc2oc1=O` (stereo not given), the Potency entry is “inactive”.
